# Test results taken from the supplement of paper PMC11172423.
# Key:
# [1] = test system: Falciformispora senegalensis CBS197.79; assay: growth relative to untreated control; higher = less inhibition, active = 20 or less
# In short: (§1)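 In 96-well plates, suspended hyphal fragments of M. mycetomatis MM55 or F. senegalensis CBS197.79 were exposed to compound at 100 or 25 µM for 7 days at 37 °C. The suspension medium was colourless RPMI 1640 with L-glutamine and MOPS, adjusted to 68–72% transmission at 660 nm. Viability was measured with MTS (2 h, 490 nm) or resazurin (600 nm). Growth means metabolic activity compared with the untreated growth control after blank correction of both with medium plus dye.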
# [2] = test system: Madurella mycetomatis MM55; assay: as above
# In short: as §1
Structure (SMILES),growth ([1]; 25 µM),growth ([1]; 100 µM),growth ([2]; 25 µM),growth ([2]; 100 µM)
CN(C)CCNC(=O)c1csc(Nc2ccc(Cl)c(Cl)c2)n1,92.7% (inactive),83.6% (inactive),47.4% (inactive),62.3% (inactive)
COc1ccc(-c2nn3c(-c4ccco4)nnc3s2)cc1OC,104% (inactive),96% (inactive),97% (inactive),55.2% (inactive)
O=C(CCCN1CCC(O)(c2ccc(Cl)cc2)CC1)c1ccc(F)cc1,103% (inactive),14.2% (active),76.2% (inactive),4.14% (active)
CC(C)Oc1ccc(-c2nc(-c3cccc4c3CC[C@@H]4NCCO)no2)cc1C#N,9.29% (active),6.46% (active),3.06% (active),3.42% (active)
CC(C)Nc1ncc2nc(Nc3cc(C(F)(F)F)cc(C(F)(F)F)c3)n(C3CCNCC3)c2n1,104% (inactive),107% (inactive),104% (inactive),64.5% (inactive)
CCCCc1oc2ccccc2c1C(=O)c1cc(I)c(OCCN(CC)CC)c(I)c1,101% (inactive),104% (inactive),78.3% (inactive),87.6% (inactive)
CC(C)(C)NC(=O)[C@@H]1CN(Cc2cccnc2)CCN1C[C@@H](O)C[C@@H](Cc1ccccc1)C(=O)N[C@H]1c2ccccc2C[C@H]1O,105% (inactive),103% (inactive),113% (inactive),90.8% (inactive)
COc1ccc(CCNc2nccc(-c3cc(Cl)cc(C(F)(F)F)c3)n2)cc1,87.1% (inactive),94.6% (inactive),110% (inactive),116% (inactive)
Cc1nc(NCc2ccc(F)cc2)nc(NCC(C)(C)C)c1C,15.9% (active),17.8% (active),6.77% (active),5.94% (active)
C[C@H](NC(=O)c1cc2cccc(F)c2[nH]1)c1ccccc1,100% (inactive),90.3% (inactive),26.9% (inactive),6.74% (active)
Nc1nc(NC2CC2)c2ncn([C@H]3C=C[C@@H](CO)C3)c2n1,94.3% (inactive),107% (inactive),97% (inactive),83.8% (inactive)
C[C@H](CS)C(=O)N1CCC[C@H]1C(=O)O,109% (inactive),91.7% (inactive),77.5% (inactive),95.8% (inactive)
COC(=O)C1=C(C)NC(C)=C(C(=O)OC)C1c1ccccc1[N+](=O)[O-],98.9% (inactive),41.1% (inactive),89.7% (inactive),4.04% (active)
OCCN1CCN(CCCN2c3ccccc3Sc3ccc(C(F)(F)F)cc32)CC1,1.11% (active),8.28% (active),3.76% (active),3.71% (active)
Cc1cc2ncc(C(=O)NCC(C)(C)NCC(=O)N3CCC[C@H]3C#N)cn2n1,105% (inactive),102% (inactive),82.4% (inactive),84.8% (inactive)
Cc1ccc(Cl)cc1NC(=O)c1c(-c2ccccc2Cl)noc1C,79.7% (inactive),80.1% (inactive),32.8% (inactive),131% (inactive)
O=C(NCCN1CCCC1)c1ccc(Nc2nccc(-c3ccc(Cl)cc3)n2)cc1,83.6% (inactive),7.34% (active),50.5% (inactive),5.82% (active)
NC(=O)c1ncn([C@@H]2O[C@H](CO)[C@@H](O)[C@H]2O)n1,110% (inactive),102% (inactive),87.9% (inactive),87.6% (inactive)
CC(CN1c2ccccc2Sc2ccccc21)N(C)C (stereo unspecified),102% (inactive),12.8% (active),77.8% (inactive),3.58% (active)
CC(N)CCn1c(Nc2cc(Cl)cc(C(F)(F)F)c2)nc2cnc(NC(C)(C)C)nc21 (stereo unspecified),19.4% (active),12.8% (active),6.25% (active),5.86% (active)
Cc1cccc(C=NNc2cc(N3CCOCC3)nc(OCCc3ccccn3)n2)c1,82.1% (inactive),101% (inactive),45.9% (inactive),10.4% (active)
FC(F)(F)c1cc(Cl)cc(Nc2nc3cnc(NC4CCC4)cc3[nH]2)c1,70.6% (inactive),10.8% (active),109% (inactive),27% (inactive)
OB(O)O,90.6% (inactive),104% (inactive),98.7% (inactive),163% (inactive)
CS(=O)(=O)N1CCC(NC(=O)c2cc3ccc(C(F)(F)F)cc3[nH]2)CC1,90.8% (inactive),84.8% (inactive),101% (inactive),109% (inactive)
